Records with an inconclusive call do not appear. Calls of active or inactive are those of the source. The call rests on the fitted dose curve; in most records, active means well fitted curve in the direction sought with a large enough effect; inconclusive means small, poorly fitted or top-dose-only effect, or another doubt; inactive means no such curve, though single readings can be large; an effect the other way counts as inactive or inconclusive. Where a SMILES comes first, the peptide text is derived from it. The star is where a group is joined. Hexanoyl = CCCCCC(=O)*
Key:
[1] = Tertiary RLuc qRT-PCR qHTS assay for Zika virus inhibitors (AID 1347169); further: nearly all actives have a fitted effect of over 55% in size; further: potency means the concentration at half of the fitted maximal effect; on activity change, negative = inhibition: top concentration of the series differs between compounds; on the % scale 0 is the no-effect control and ±100 the full control effect
Summary of the method: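 Orthogonal cell-based infection assay using recombinant ZIKV-RLuc (Cambodian) in Vero cells; compound added prior to virus at MOI 1-2. Incubation lasts 48-72 hrs at 37 degrees C before live-cell Renilla substrate is added and luminescence measured.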

[2] = OV-KATE Cancer Cell Toxicity qHTS against the NCATS CANVASS Library (AID 1347345); further: on the % scale 0 is the no-effect control and ±100 the full control effect
Summary of the method: (§1)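 Following a 4 h pre-incubation of 1000 seeded cells, compounds were pinned in an 11-pnt dilution series and left for 72 h; viability then came from CellTiter-Glo.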

[3] = OV-SAHO Cancer Cell Toxicity qHTS against the NCATS CANVASS Library (AID 1347348); further: series mostly up to about 38 µM; on the % scale 0 is the no-effect control and ±100 the full control effect; nearly all actives have a fitted effect of over 55% in size
Summary of the method: as §1

[4] = SW1088 Cancer Cell Toxicity qHTS against the NCATS CANVASS Library (AID 1347350); further: nearly all actives have a fitted effect of over 75% in size; further: potency means the concentration at half of the fitted maximal effect
Summary of the method: as §1

[5] = U-118MG Cancer Cell Toxicity qHTS against the NCATS CANVASS Library (AID 1347351); conditions: outcome: dose series up to 38.3 µM
Summary of the method: as §1

[6] = COV-362 Cancer Cell Toxicity qHTS against the NCATS CANVASS Library (AID 1347352); further: series mostly up to about 38 µM; on the % scale 0 is the no-effect control and ±100 the full control effect
Summary of the method: (§2)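 Cells were seeded at 1000 per well and allowed to settle 4 hours at 37 degrees C before pin transfer of compounds as an 11-point series. Viability was read by CellTiter-Glo luminescence after 72 hours' exposure.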

[7] = UWB1.289-WTBRCA1 Cancer Cell Toxicity qHTS against the NCATS CANVASS Library (AID 1347354); conditions: outcome: dose series up to 38.3 µM
Summary of the method: as §2

[8] = HPAF-II 24hr Apoptosis Induction qHTS against the NCATS CANVASS Library (AID 1347356); further: 0% is about no effect
Summary of the method: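 HPAF-II cells (500/well) in DMEM + 10% FBS were treated with an 11-point compound series for 24 hours at 37 degrees C. Caspase-3/7 activity was then read by Caspase-Glo DEVD luminescence after 15 min.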

[9] = HEK293 18hr Apoptosis Induction qHTS against the NCATS CANVASS Library (AID 1347357); further: 0% is about no effect
Summary of the method: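 Luminescent caspase-3/7 signal is measured in HEK293 cells exposed for 18 hours to an 11-point concentration series; doxorubicin serves as the plate control.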

[10] = HPAF-II 12hr Apoptosis Induction qHTS against the NCATS CANVASS Library (AID 1347358); further: 0% is about no effect
Summary of the method: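 HPAF-II cells (500/well, DMEM + 10% FBS) were exposed to compounds for 12 hours at 37 degrees C. Caspase-3/7 activity was then read by Caspase-Glo 3/7 luminescence after 15 min at room temperature.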

[11] = HEK293 24hr Apoptosis Induction qHTS against the NCATS CANVASS Library (AID 1347359); further: 0% is about no effect
Summary of the method: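 HEK293 cells (500/well, DMEM + 10% FBS) were exposed to compounds in an 11-point series for 24 hours at 37 degrees C, then caspase-3/7 activity was read by Caspase-Glo DEVD luciferase luminescence after 15 min.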

[12] = HPAF-II 18hr Apoptosis Induction qHTS against the NCATS CANVASS Library (AID 1347360); further: 0% is about no effect
Summary of the method: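 Apoptosis was scored as caspase-3/7 activity in HPAF-II pancreatic cancer cells treated 18 hours with an 11-point concentration series.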

[13] = HEK293 12hr Apoptosis Induction qHTS against the NCATS CANVASS Library (AID 1347361); further: 0% is about no effect
Summary of the method: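 Apoptosis in HEK293 was scored as caspase-3/7 luminescence following 12 h treatment with a compound concentration series in qHTS format.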

[14] = tested on: NAD(P)H diaphorase (Clostridium kluyveri); assay: Diaphorse counterscreen qHTS: Assay Interference Panel against the NCATS CANVASS Library (AID 1347362); further: 0% is about no effect
Summary of the method: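 Clostridium kluyveri diaphorase in PBS with 0.01% Tween-20 was preincubated 15 min at room temperature in the dark with compounds (11-point series). Resorufin fluorescence (ex 525/20, em 598/25) was read 5 min after adding resazurin/NADH.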

[15] = HepG2 cells viability qHTS for Zika virus inhibitors (AID 1347168); further: on the % scale 0 is the no-effect control and ±100 the full control effect
Summary of the method: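 Counter-screen for cytotoxicity of hits from NS2B-NS3 protease qHTS. Overnight-attached cells (2.5 x 10^5 cells/mL, DMEM/4% FBS) were dosed in titration, incubated 24 to 48 hours, then assayed by CellTiter Glo.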

[16] = UWB1.289 Cancer Cell Toxicity qHTS against the NCATS CANVASS Library (AID 1347347); further: series mostly up to about 38 µM; on the % scale 0 is the no-effect control and ±100 the full control effect; nearly all actives have a fitted effect of over 60% in size
Summary of the method: as §1

[17] = Panc-1005 Cancer Cell Toxicity qHTS against the NCATS CANVASS Library (AID 1347349); further: series mostly up to about 38 µM; on the % scale 0 is the no-effect control and ±100 the full control effect; nearly all actives have a fitted effect of over 60% in size
Summary of the method: as §1

[18] = HPAF-II Cancer Cell Toxicity qHTS against the NCATS CANVASS Library (AID 1347346); further: series mostly up to about 38 µM; on the % scale 0 is the no-effect control and ±100 the full control effect; nearly all actives have a fitted effect of over 55% in size
Summary of the method: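 HPAF-II cells were seeded at 1000 cells/well, allowed to settle for 4 h at 37 degrees C, then exposed to compounds in an 11-point series for 72 h. Viability was read by CellTiter-Glo luminescence.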

[19] = HEK-293 Cancer Cell Toxicity qHTS against the NCATS CANVASS Library (AID 1347355); further: series mostly up to about 46 µM; on the % scale 0 is the no-effect control and ±100 the full control effect; nearly all actives have a fitted effect of over 65% in size
Summary of the method: as §2

[20] = A2780 Cisplatin Sensitive Ovarian Cancer Cell Toxicity qHTS against the NCATS CANVASS Library (AID 1347353); further: series mostly up to about 46 µM; on the % scale 0 is the no-effect control and ±100 the full control effect; nearly all actives have a fitted effect of over 60% in size
Summary of the method: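 A2780 cisplatin-sensitive cells (750 per well) were seeded, left 4 h at 37 °C, then pin-dosed in an 11-point series. After 72 h at 37 °C/5% CO2, viability was measured as ATPLite luminescence.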

CSCC[C@H](NC(=O)[C@H](CO)NC(=O)[C@H](CCC(=O)O)NC(C)=O)C(=O)N[C@H](C=O)CC(=O)O (Ac-ESMD-aldehyde)
inactive: activity change, negative = inhibition [1] -0.374% [at 5.25 µM]

COc1cc2c(c(OC)c1O)C(c1ccc(O)cc1)C1C(=O)OC3C(COC(=O)C1=C2)OC(CO)(OC1OC(COC(=O)/C=C/c2ccc(OC4OC(C)C(O)C(O)C4O)cc2)C(O)C(O)C1O)C3O (configuration not stated)
inactive: Potency [1]

O=C(/C=C/C=C/c1ccc2c(c1)OCO2)N1CCCCC1
inactive: outcome [2] | outcome [3] | Potency [4] | outcome [5] | outcome [6] | outcome [7] | outcome [8] | outcome [9] | outcome [10] | outcome [11] | outcome [12] | outcome [13] | outcome [14]

O=C1NC(=O)/C(=C/c2cccc(C(F)(F)F)c2)S1
active: Potency [1] 18.6 µM
inactive: outcome [15]

CC(=O)O[C@H]1C[C@@]2(C)[C@@H](CC[C@H]3[C@@]4(C)C=CC(=O)[C@@H](C)[C@@H]4[C@H](OC(C)=O)C(=O)[C@@]32C)/C1=C(\CCC=C(C)C)C(=O)O
inactive: outcome [2] | outcome [16] | outcome [3] | outcome [17] | outcome [5] | outcome [6] | outcome [7] | outcome [8] | outcome [9] | outcome [10] | outcome [11] | outcome [12] | outcome [13]

Cc1ccc([C@@H]2CC=C(C(=O)O)[C@H](c3ccc(C(C)(C)C)cc3)N2S(=O)(=O)c2ccc(C)cc2)cc1
active: Potency [1] 18.6 µM
inactive: outcome [15]

O=C(/C=C/c1ccccc1)OC[C@H]1O[C@@H](OC(=O)c2cc(O)c(O)c(O)c2)[C@H](O)[C@@H](O)[C@@H]1O
inactive: Potency [1]

CC1=C2CC3C(CCC3(C)O)C(C)(O)CC2OC1=O (configuration not stated)
inactive: Potency [1]

COc1cccc(CNc2ccc(S(=O)(=O)Nc3nc4ccccc4s3)cc2)c1O
active: Potency [1] 0.186 µM
inactive: outcome [15]

CC1(C)CC[C@]2(C(=O)O)CC[C@]3(C)C(=CCC4[C@@]5(C)CC[C@H](O[C@@H]6O[C@H](C(=O)O)[C@@H](O)[C@H](O)[C@H]6O)C(C)(C)C5CC[C@]43C)C2C1 (some centres not stated)
active: Potency [1] 9.79 µM

CCC(C)/C=C(C)/C=C/C1=CC2=CC(=O)C(C)(O)C(OC(C)=O)C2CO1 (configuration not stated)
inactive: Potency [1]

O=C(O)CC1CCC(c2ccc(-c3ccc(Nc4ccc(C(F)(F)F)nc4)cn3)cc2)CC1 (configuration not stated)
active: Potency [1] 16.5 µM
inactive: outcome [15]

COc1cc(CCCO)ccc1O[C@@H]1O[C@H](CO)[C@@H](O)[C@H](O)[C@H]1O
inactive: Potency [1]

CC1(C)[C@H]2C[C@H](C/C=C\CCCC(=O)O)[C@@H](NC(=O)c3csc4ccc(O)cc34)[C@@H]1C2
inactive: Potency [1]

C/C(=C\CC/C(C)=C/CC[C@]1(C)CCc2cc(O)cc(C)c2O1)CC/C=C(\C)C(=O)O
inactive: outcome [15] | Potency [1] | outcome [2] | outcome [18] | outcome [16] | outcome [3] | outcome [17] | outcome [5] | outcome [6] | outcome [7] | outcome [19] | outcome [8] | outcome [9] | outcome [10] | outcome [11] | outcome [12] | outcome [13]
active: Potency [4] 18.8 µM

CO[C@H]1c2cc(C(C)C)c(O)c(O)c2[C@@]23CCCC(C)(C)C2[C@@H]1OC3=O (some centres not stated)
inactive: Potency [1]

O=C(O)CC/C=C\C[C@H]1CO[C@@H](c2ccccc2Cl)O[C@H]1c1ccccc1O
inactive: Potency [1]

O=C(O)C1(c2ccc(-c3ccc(Cl)c(Cl)c3)c(F)c2)CC1
inactive: outcome [15] | Potency [1]

CC(C)=CCC[C@@](C)(O)[C@H]1CC[C@]2(C)[C@@H]1[C@H](O)CC1[C@@]3(C)CC[C@H](O[C@@H]4O[C@H](CO)[C@@H](O)[C@H](O)[C@H]4O[C@@H]4O[C@H](CO)[C@@H](O)[C@H](O)[C@H]4O)C(C)(C)[C@@H]3CC[C@]12C (some centres not stated)
inactive: Potency [1]

CC(C)c1ccc2c(c1)CCC1[C@](C)(C(=O)O)CCC[C@]21C (some centres not stated)
inactive: outcome [2] | outcome [18] | outcome [16] | outcome [3] | outcome [17] | Potency [4] | outcome [5] | outcome [6] | outcome [20] | outcome [7] | outcome [19] | outcome [8] | outcome [9] | outcome [10] | outcome [11] | outcome [12] | outcome [13] | outcome [14]

COc1ccc(C2C(C(=O)O)C(C(=O)O)C2c2ccc(OC)cc2O[C@@H]2O[C@H](CO)[C@@H](O)[C@H](O)[C@H]2O)c(O[C@@H]2O[C@H](CO)[C@@H](O)[C@H](O)[C@H]2O)c1 (some centres not stated)
inactive: Potency [1]

CCCCCC(=O)N1CCC[C@H]1C(=O)N[C@@H](Cc1ccc(O)cc1)C(=O)OC (Hexanoyl-Pro-Tyr-OMe)
inactive: Potency [1]

CC1C(O)C(O)C2C(C(=O)OCCc3ccc(O)cc3)=COC(O[C@@H]3O[C@H](CO)[C@@H](O)[C@H](O)[C@H]3O)C12 (some centres not stated)
inactive: outcome [15] | Potency [1]

From PubChem BioAssay (NCATS)
